In the supplement of paper PMC10849652:
About 8,800 targets were measured; listed, in parts, are those with a hit and a random draw of the rest. About 0.5% of all pairs of compound and target were hits.

Key:
Assay in all cases: log2 fold change, soluble protein after heating vs DMSO (PISA); higher = thermal stabilisation; K562 lysate, 10 uM; active = over 0.2 and 3.5 SD of the protein, either way, in both replicates (recomputed)
[1] = compound: CS(=O)(=O)CCNCc1ccc(-c2ccc3ncnc(Nc4ccc(OCc5cccc(F)c5)c(Cl)c4)c3c2)o1 [lapatinib]
Method in brief: (§1)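 Thermal stability, expressed as log-two fold change relative to solvent controls, is given from duplicates. Crude K562 extract in PBS pH 7.4 with 1 mM MgCl2, at 1 mg/mL protein, was treated with 10 μM compound for 30 min and heated in aliquots for 3 min across 48°C-58°C. After pooling, adjustment to 0.5% NP-40 at 4°C and centrifugation at 21,000xg for 90 min, supernatant protein was measured by TMTpro 16plex LC-MS/MS with channel sums equalised.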

[2] = compound: C[C@@H](Oc1cc(-c2cnn(C3CCNCC3)c2)cnc1N)c1c(Cl)ccc(F)c1Cl [crizotinib]
Method in brief: as §1

[3] = compound: C[C@H](C1=CC=C(C=C1)C(=O)NC2=C3C=CNC3=NC=C2)N
Method in brief: as §1

[4] = compound: Cc1cc(Nc2cc(CN3CCOCC3)c3nc(C)c(Cc4ccc(Cl)cc4F)n3n2)n[nH]1 [gandotinib]
Method in brief: as §1

[5] = compound: Cc1ccc(-n2nc(C(C)(C)C)cc2NC(=O)Nc2ccc(OCCN3CCOCC3)c3ccccc23)cc1 [doramapimod]
Method in brief: as §1

[6] = compound: Cc1cccc(CC(=O)N2CCc3c2ccc(-c2cn(C)c4ncnc(N)c24)c3F)n1
Method in brief: as §1

[7] = compound: CS(=O)(=O)N1CCN(Cc2cc3nc(-c4cccc5[nH]ncc45)nc(N4CCOCC4)c3s2)CC1 [pictilisib]
Method in brief: as §1

[8] = compound: Cc1cc(Nc2cc(N3CCN(C)CC3)nc(Sc3ccc(NC(=O)C4CC4)cc3)n2)n[nH]1 [tozasertib]
Method in brief: as §1

[9] = compound: Cc1ccc(NC(=O)c2ccc(CN3CC[C@H](N(C)C)C3)c(C(F)(F)F)c2)cc1Nc1nccc(-c2cncnc2)n1 [bafetinib]
Method in brief: as §1

[10] = compound: C[C@H](Nc1ncnc2nc[nH]c12)c1cc2cccc(Cl)c2c(=O)n1-c1ccccc1 [duvelisib]
Method in brief: as §1

Measured: log2 fold change

MRPL22 (UniProt Q9NWU5)
inactive: [1] -0.023 | [2] -0.047 | [3] -0.038 | [4] -0.018 | [5] 0.016 | [6] 0.05

MAP3K4 isoform 2 (UniProt Q9Y6R4)
inactive: [2] 0.044 | [5] -0.007

LY6E (UniProt Q16553)
inactive: [1] -0.026 | [7] 0.071 | [4] 0.412 | [8] 0.079 | [9] -0.2 | [6] 0.588
active: [3] -1.51

MDM1 (UniProt Q8TC05)
active: [3] -1.42 | [6] 0.554
inactive: [1] -0.004 | [10] 0.05 | [4] 0.336 | [8] 0.083

KRAS isoform 2 (UniProt P01116)
inactive: [1] -0.023 | [2] -0.016 | [10] -0.022 | [8] -0.043 | [5] -0.062

MAPK12 (UniProt P53778)
inactive: [7] 0.059 | [10] -0.061 | [4] -0.15 | [8] 0.248 | [9] 0 | [6] -0.163
active: [3] 0.868

MPP5 (UniProt Q8N3R9)
UniProt Q8N3R9, sequence (Q8N3R9 whole entry, looked up): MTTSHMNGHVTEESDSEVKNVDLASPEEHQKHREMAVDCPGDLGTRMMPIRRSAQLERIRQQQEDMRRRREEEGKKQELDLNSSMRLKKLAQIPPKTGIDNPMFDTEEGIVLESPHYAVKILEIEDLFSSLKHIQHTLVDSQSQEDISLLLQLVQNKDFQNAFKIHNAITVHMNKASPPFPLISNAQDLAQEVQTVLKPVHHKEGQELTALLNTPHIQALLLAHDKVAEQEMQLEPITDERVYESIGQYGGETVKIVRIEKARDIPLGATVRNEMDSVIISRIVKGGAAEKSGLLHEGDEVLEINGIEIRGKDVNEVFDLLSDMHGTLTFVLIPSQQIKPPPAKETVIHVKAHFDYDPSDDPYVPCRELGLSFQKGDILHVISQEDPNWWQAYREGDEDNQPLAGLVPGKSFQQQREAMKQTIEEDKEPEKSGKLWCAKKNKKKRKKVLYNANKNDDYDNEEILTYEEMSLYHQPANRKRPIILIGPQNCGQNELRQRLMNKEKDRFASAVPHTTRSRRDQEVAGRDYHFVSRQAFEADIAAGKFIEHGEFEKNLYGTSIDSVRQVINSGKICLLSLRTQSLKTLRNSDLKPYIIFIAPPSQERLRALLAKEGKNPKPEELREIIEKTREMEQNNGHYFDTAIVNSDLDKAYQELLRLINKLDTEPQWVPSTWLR
inactive: [7] -0.091 | [2] -0.028 | [3] -0.003 | [10] -0.017 | [4] 0.01 | [8] -0.033 | [5] 0.115 | [9] -0.043 | [6] 0.099

MEGF8 (UniProt Q7Z7M0)
inactive: [7] -0.015 | [2] 0.113 | [3] -0.077 | [10] -0.167 | [4] -0.101 | [8] 0.02 | [5] -0.028 | [9] 0.068 | [6] -0.011

LRRC9 (UniProt Q6ZRR7)
inactive: [2] -0.065 | [3] 0.032 | [4] -0.488 | [8] 0.053 | [5] 0.074
active: [6] 0.694

LYN isoform 2 (UniProt P07948)
active: [4] 0.891
inactive: [2] 0.049 | [3] 0.026 | [10] -0.357 | [8] 0.126 | [5] -0.076 | [6] -0.006

KRI1 (UniProt Q8N9T8)
inactive: [7] -0.072 | [2] -0.057 | [3] 0.011 | [10] 0.036 | [4] -0.022 | [8] 0.014 | [5] 0.023 | [9] 0.009 | [6] 0.045

MRC2 (UniProt Q9UBG0)
inactive: [2] -0.3 | [3] -0.192 | [10] -0.49 | [4] 0.075 | [8] 0.063 | [5] 0.035 | [6] -0.184

MAP4K4 isoform 3 (UniProt O95819)
UniProt O95819, sequence (O95819 whole entry, looked up): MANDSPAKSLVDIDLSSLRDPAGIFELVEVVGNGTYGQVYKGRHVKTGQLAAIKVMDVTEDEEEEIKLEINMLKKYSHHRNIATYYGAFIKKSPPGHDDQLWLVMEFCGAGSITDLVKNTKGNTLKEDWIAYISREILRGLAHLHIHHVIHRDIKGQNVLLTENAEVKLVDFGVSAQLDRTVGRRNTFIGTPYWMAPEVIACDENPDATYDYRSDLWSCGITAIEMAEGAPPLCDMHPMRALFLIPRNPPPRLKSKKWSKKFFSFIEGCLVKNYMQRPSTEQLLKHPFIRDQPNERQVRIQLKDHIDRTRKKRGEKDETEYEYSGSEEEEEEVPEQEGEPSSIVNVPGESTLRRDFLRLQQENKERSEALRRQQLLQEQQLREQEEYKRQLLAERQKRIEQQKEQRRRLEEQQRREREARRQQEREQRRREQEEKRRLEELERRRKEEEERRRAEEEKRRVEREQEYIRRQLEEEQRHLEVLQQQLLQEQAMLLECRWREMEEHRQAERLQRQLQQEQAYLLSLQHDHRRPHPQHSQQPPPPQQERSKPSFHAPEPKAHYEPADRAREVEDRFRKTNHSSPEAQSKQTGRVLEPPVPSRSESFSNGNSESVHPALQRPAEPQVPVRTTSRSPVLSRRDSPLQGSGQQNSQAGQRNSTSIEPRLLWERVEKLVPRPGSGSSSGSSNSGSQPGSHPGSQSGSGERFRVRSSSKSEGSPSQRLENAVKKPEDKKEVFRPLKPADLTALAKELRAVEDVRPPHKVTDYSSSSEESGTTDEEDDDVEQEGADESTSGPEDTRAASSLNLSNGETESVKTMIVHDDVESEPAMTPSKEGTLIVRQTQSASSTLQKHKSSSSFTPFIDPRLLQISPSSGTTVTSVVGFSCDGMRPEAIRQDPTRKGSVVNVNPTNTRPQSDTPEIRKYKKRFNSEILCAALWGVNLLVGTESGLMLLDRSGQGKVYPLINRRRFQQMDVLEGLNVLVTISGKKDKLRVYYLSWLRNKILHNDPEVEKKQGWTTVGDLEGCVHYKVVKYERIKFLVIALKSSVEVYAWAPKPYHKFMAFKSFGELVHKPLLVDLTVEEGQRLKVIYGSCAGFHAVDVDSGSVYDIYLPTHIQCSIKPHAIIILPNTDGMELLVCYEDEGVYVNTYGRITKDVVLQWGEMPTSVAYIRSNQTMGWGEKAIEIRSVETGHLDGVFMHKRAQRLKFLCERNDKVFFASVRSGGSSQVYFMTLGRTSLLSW
inactive: [1] -0.061 | [7] -0.049 | [3] 0.201 | [10] 0.078 | [4] -0.088 | [8] 0.014 | [5] 0.087 | [9] 0.03 | [6] -0.01

MAPK7 (UniProt Q13164)
inactive: [1] -0.145 | [2] 0.246 | [3] -0.083 | [4] 0.161 | [8] -0.029 | [5] 0.01 | [6] -0.099

MAPKAP1 (UniProt Q9BPZ7)
inactive: [2] 0.02 | [10] -0.192 | [8] 0.113 | [5] -0.029

KLC1 isoform 10 (UniProt Q07866)
inactive: [7] -0.167 | [8] 0.016 | [9] 0.032

MPDZ (UniProt O75970)
inactive: [1] 0.046 | [2] 0.127 | [3] 0.099 | [10] -0.003 | [4] 0.016 | [8] 0.118 | [5] 0.053 | [6] -0.066

KIF3C (UniProt O14782)
UniProt O14782, sequence (O14782 whole entry, looked up): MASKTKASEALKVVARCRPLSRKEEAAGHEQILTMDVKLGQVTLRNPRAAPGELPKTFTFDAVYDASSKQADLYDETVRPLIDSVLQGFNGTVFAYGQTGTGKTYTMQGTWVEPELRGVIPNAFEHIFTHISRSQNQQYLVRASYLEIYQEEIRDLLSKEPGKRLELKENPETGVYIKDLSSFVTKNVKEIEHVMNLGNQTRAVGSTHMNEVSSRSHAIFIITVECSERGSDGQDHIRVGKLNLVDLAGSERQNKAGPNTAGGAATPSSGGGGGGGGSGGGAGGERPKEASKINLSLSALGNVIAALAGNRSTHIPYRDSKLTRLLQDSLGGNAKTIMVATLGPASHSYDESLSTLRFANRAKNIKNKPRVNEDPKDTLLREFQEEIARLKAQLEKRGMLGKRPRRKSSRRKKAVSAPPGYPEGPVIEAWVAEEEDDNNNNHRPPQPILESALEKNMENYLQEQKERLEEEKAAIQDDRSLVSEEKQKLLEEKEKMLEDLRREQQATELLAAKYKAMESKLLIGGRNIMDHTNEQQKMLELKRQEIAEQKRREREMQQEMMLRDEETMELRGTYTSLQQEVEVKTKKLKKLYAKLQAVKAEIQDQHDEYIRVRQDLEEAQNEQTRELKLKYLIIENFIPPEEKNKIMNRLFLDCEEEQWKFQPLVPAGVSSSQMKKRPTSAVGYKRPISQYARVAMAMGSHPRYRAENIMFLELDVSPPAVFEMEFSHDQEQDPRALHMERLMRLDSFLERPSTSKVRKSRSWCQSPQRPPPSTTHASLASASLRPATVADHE
inactive: [1] -0.172 | [2] -0.177 | [3] -0.119 | [10] 0 | [4] -0.002 | [8] -0.394 | [5] -0.031 | [6] 0.152

KRAS (UniProt P01116)
inactive: [1] 0.019 | [2] 0.017 | [3] -0.078 | [10] 0.001 | [4] 0.044 | [8] -0.013 | [5] 0.006 | [6] 0.145

LRRIQ1 (UniProt Q96JM4)
inactive: [1] 0.04 | [2] -0.278 | [5] -0.073

KIFC3 isoform 6 (UniProt Q9BVG8)
active: [3] -1.85
inactive: [7] -0.127 | [2] -0.21 | [10] 0.089 | [4] 0.111 | [8] -0.111 | [5] -0.034 | [9] -0.221 | [6] 0.296

MOCS3 (UniProt O95396)
inactive: [7] 0.004 | [2] -0.127 | [3] -0.176 | [10] 0.009 | [4] 0.227 | [8] 0.027 | [5] 0.072 | [9] -0.054 | [6] 0.348

MBTPS1 (UniProt Q14703)
inactive: [7] 0.012 | [2] -0.008 | [3] 0.114 | [10] -0.006 | [4] -0.164 | [8] -0.009 | [5] 0.01 | [9] -0.001 | [6] -0.15

MEX3A (UniProt A1L020)
inactive: [10] 0.196

LGALS3BP (UniProt Q08380)
UniProt Q08380, sequence (Q08380 whole entry, looked up): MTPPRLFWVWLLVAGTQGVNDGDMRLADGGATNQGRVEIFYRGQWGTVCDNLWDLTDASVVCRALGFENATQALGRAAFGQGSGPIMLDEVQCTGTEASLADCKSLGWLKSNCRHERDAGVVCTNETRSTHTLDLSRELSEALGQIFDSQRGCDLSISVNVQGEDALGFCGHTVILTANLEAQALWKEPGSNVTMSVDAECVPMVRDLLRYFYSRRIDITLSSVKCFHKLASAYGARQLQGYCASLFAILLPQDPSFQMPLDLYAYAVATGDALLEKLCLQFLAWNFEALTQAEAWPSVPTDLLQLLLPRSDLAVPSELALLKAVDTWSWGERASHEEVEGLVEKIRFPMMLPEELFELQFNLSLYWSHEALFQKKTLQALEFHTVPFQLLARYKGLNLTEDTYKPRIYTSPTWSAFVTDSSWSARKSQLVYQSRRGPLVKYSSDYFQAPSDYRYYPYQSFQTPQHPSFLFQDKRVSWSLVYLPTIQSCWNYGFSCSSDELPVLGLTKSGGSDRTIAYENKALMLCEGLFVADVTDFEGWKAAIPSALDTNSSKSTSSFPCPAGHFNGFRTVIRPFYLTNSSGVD
inactive: [1] -0.239 | [2] 0.204 | [3] 0.035 | [10] -0.149 | [4] 0.197 | [8] 0.115 | [5] -0.087 | [6] 0.53

LRP1 (UniProt Q07954)
inactive: [1] -0.047 | [2] -0.488 | [8] 0.239 | [5] 0.022

MDM2 isoform 11 (UniProt Q00987)
inactive: [7] -0.003 | [2] 0.014 | [3] -0.004 | [4] 0.044 | [5] 0.009 | [9] 0.054 | [6] -0.158

MAP4K2 (UniProt Q12851)
inactive: [1] -0.164 | [7] 0.126 | [3] 0.145 | [10] 0.077 | [4] 0.273 | [8] 0.054 | [5] 0.035 | [9] -0.126 | [6] -0.015

KIF21A (UniProt H0YI78)
inactive: [1] -0.11 | [7] 0.052 | [10] -0.013 | [9] 0.187

MAP4K4 isoform 6 (UniProt O95819)
inactive: [1] -0.002 | [7] -0.092 | [10] -0.038 | [8] 0.102 | [9] 0.016

LRIF1 (UniProt Q5T3J3)
UniProt Q5T3J3, sequence (Q5T3J3 whole entry, looked up): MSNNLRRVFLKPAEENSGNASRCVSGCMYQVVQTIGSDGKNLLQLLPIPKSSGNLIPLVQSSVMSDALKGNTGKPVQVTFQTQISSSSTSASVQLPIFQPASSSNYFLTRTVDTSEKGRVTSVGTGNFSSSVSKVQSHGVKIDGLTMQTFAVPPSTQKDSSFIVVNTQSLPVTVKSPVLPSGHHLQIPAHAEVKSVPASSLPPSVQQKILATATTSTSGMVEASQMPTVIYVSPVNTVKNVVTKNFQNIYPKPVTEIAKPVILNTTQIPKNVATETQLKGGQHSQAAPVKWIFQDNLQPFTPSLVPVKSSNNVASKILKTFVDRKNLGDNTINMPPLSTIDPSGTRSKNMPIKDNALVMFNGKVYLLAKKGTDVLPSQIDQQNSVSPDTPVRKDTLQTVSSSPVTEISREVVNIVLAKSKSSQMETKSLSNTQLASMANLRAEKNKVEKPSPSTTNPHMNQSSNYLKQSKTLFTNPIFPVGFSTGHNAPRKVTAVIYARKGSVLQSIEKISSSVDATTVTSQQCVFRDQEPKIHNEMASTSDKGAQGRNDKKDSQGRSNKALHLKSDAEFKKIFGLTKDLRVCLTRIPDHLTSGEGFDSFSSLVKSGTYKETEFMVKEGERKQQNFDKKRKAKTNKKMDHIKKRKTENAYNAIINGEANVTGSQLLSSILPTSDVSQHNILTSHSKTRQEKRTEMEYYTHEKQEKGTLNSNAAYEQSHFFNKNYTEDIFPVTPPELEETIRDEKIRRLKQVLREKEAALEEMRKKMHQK
inactive: [1] -0.094 | [2] 0.019 | [3] -0.008 | [10] -0.133 | [4] 0.006 | [8] 0.039 | [5] 0.026 | [6] -0.038

MAP3K6 (UniProt O95382)
inactive: [8] -0.061

MARF1 (UniProt Q9Y4F3)
inactive: [7] -0.212 | [2] -0.021 | [3] 0.035 | [10] -0.002 | [4] -0.1 | [8] -0.032 | [5] -0.004 | [9] -0.012 | [6] 0.095

KIF26A (UniProt Q9ULI4)
inactive: [7] 0.039 | [2] 0.013 | [3] -0.065 | [10] -0.017 | [4] 0.003 | [8] 0.086 | [5] -0.002 | [9] -0.055 | [6] 0.002

KIF2A isoform 2 (UniProt O00139)
UniProt O00139, sequence (O00139 whole entry, looked up): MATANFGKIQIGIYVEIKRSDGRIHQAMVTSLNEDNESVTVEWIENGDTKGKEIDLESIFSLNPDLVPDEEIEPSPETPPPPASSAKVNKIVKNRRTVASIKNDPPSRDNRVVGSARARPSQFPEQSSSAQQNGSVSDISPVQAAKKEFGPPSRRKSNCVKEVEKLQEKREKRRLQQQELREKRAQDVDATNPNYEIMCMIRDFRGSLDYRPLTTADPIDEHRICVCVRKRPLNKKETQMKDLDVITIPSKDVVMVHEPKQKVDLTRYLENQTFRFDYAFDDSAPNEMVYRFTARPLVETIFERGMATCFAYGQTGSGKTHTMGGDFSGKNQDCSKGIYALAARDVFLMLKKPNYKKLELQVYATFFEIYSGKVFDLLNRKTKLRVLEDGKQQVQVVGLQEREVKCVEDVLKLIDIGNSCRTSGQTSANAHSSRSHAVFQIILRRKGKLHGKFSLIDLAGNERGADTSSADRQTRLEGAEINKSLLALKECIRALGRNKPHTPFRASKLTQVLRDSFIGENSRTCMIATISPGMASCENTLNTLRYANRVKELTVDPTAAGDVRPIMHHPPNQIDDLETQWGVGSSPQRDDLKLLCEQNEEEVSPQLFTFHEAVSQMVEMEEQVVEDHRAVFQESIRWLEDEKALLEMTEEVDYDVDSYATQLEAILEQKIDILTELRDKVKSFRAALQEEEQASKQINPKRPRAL
inactive: [3] 0.192 | [4] -0.059 | [6] -0.059

MED28 (UniProt Q9H204)
UniProt Q9H204, sequence (Q9H204 whole entry, looked up): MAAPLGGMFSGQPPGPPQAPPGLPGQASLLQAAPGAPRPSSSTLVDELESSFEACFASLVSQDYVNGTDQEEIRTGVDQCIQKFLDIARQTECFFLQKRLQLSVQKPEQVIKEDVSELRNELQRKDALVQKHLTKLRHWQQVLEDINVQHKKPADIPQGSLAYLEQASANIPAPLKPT
inactive: [1] 0.132 | [2] 0.021 | [3] -0.039 | [10] -0.034 | [5] -0.012 | [6] -0.038
active: [4] 0.394
